# Results reported in ChEMBL document CHEMBL3988442, “University of Dundee, Small-Polar-MMV Screening Library” (2021).
# Hit rate of the full screen: of about 69,000 compounds, about 1,000 (1.4%) showed an effect of 50% or more. This excerpt belongs to a sample that is enriched for strong results.
# Test system: Leishmania donovani
# Assay: Leishmania intramacrophage assay
# Type: functional, organism-based
# Design: scale not given: in the data most compounds retested in dose-response had high values
structure (smiles),measurement,setting,value
COCC(=O)N1Cc2nccn2CC(CN(C)Cc2cccnc2)C1 (configuration not stated),Percent Effect,"30.3 µM, […]",24.51%
CN(Cc1cccnc1)CC1CN(C(N)=O)Cc2nccn2C1 (configuration not stated),Percent Effect,"30.3 µM, […]",59.79%
NC(=O)CCn1cc(CNCCCc2ccccc2O)c2ccccc21,Percent Effect,"30.3 µM, […]",30.89%
Cc1ccsc1CNCC1CCCN1c1cccnn1 (configuration not stated),Percent Effect,30 µM,29.66%
CC(C)N1CCC2(CCCN(Cc3ccc(F)cc3)C2=O)C1 (configuration not stated),Percent Effect,"30.3 µM, […]",12.06%
CCCc1cc(N2CCC(N[C@H]3CC[C@H](O)CC3)CC2)nc(C)n1,Percent Effect,"30.3 µM, […]",8.442%
Cc1nn(C)c2cn(CC(=O)N3CCN(c4ccccc4)CC3)nc12,Percent Effect,"30.3 µM, […]",30.49%
CN1CCN(c2ccccc2NC(=O)c2ccco2)CC1,Percent Effect,"30.3 µM, […]",13.32%
CN1CCN(c2ccc(Br)cc2NC(=O)c2ccco2)CC1,Percent Effect,"30.3 µM, […]",53.58%
CN1CCN(c2ccc(Cl)cc2NC(=O)c2ccco2)CC1,Percent Effect,"30.3 µM, […]",18.57%
Cc1ccc(C(=O)O)cc1-c1cccc2c1CCNC2,Percent Effect,"30.3 µM, […]",17.04%
O=C(c1ccnnc1)N1C[C@H](OCC2CC2)[C@H]2COC[C@H]21,Percent Effect,"30.3 µM, […]",15.2%
CCOc1ccc(Cl)c(C(=O)NC(C(N)=O)c2ccccc2)n1 (configuration not stated),Percent Effect,"30.3 µM, […]",28.97%
Cc1cccc(CN2C(=O)CC[C@@H]3[C@H]2CCN3Cc2ccc(C)s2)n1.O=C(O)C(F)(F)F.O=C(O)C(F)(F)F,Percent Effect,"30 µM, 30.03 µM",7.01%
NC1CCCc2c1cnn2-c1cc(F)cc(F)c1 (configuration not stated),Percent Effect,"30.3 µM, […]",-4.914%
Cc1ccc(-n2ncc3c2CCCC3N)cc1C (configuration not stated),Percent Effect,"30.3 µM, […]",72.93%
CC(C)(C)c1ccc(-n2ncc3c2CCCC3N)cc1 (configuration not stated),Percent Effect,"30.3 µM, […]",27.02%
Cc1ccc(-n2ncc(C(=O)N(C)C3CCN(C)CC3)c2N)cc1C,Percent Effect,"30.3 µM, […]",14.5%
CN(C)S(=O)(=O)NC1CCCc2c1cnn2-c1ccc(C(C)(C)C)cc1 (configuration not stated),Percent Effect,"30.3 µM, […]",27.24%
Cc1cc(C)cc(-n2ncc3c2CCCC3N)c1 (configuration not stated),Percent Effect,"30.3 µM, […]",79.9%
O=C(O)C(F)(F)F.c1cnc(NCc2nnn3c2CN(Cc2ccsc2)CCC3)nc1,Percent Effect,"30.3 µM, […]",-35.49%
Cc1ccc(OCCNc2cccc(C(=O)N3CCOCC3)c2)cc1,Percent Effect,"30.3 µM, […]",19.35%
CC(=O)NCc1cccc(-n2ccnc2-c2cccc(C(=O)O)c2)c1,Percent Effect,"30.3 µM, […]",-4.637%
CC(C)C(NC(=O)c1ccccc1F)C(=O)Nc1cnn(C)c1 (configuration not stated),Percent Effect,"30.3 µM, […]",14.78%
Cc1ccc(-c2cc(C(=O)NCCN3CCCS3(=O)=O)[nH]n2)cc1,Percent Effect,30 µM,-10.89%
CC(C)c1nc(C2CCCN(C(=O)CCCn3ccnc3)C2)no1 (configuration not stated),Percent Effect,30 µM,30.47%
NC(=O)C1CCCN1C1CCN(C(=O)c2ccc3c(c2)OCO3)CC1 (configuration not stated),Percent Effect,"30.3 µM, […]",5.65%
COc1ccc(NCc2nc(=O)n(CCC(C)C)[nH]2)cc1,Percent Effect,"30 µM, 30.03 µM",11.21%
O=C(Cc1cccc(F)c1)NCCNCc1ccc2c(c1)CCO2,Percent Effect,"30 µM, 30.03 µM",29.87%
O=c1[nH]c2nc(NCC3CCCO3)ncc2c(=O)n1-c1ccc(F)cc1 (configuration not stated),Percent Effect,"30.3 µM, […]",51.53%
O=c1[nH]c2nc(NC3CC3)ncc2c(=O)n1-c1ccc(F)cc1,Percent Effect,"30.3 µM, […]",24.05%
O=c1[nH]c2nc(NCC3CCCO3)ncc2c(=O)n1-c1cccc(F)c1 (configuration not stated),Percent Effect,"30.3 µM, […]",20.13%
O=C(c1cc(C2CCCCN2CCO)n[nH]1)N1CCOCC1.O=CO (configuration not stated),Percent Effect,"30.3 µM, […]",-5.533%
COc1ccccc1CN(Cc1cccc(C)c1)C(=O)[C@@H](N)CC(=O)O,Percent Effect,"30.3 µM, […]",13.42%
COCC(=O)N(Cc1cccc(C)c1)Cc1ccccc1OC,Percent Effect,"30.3 µM, […]",40.9%
CN[C@@H](C)C(=O)N(Cc1cccc(C)c1)Cc1ccccc1OC,Percent Effect,"30.3 µM, […]",82.29%
CC1CN(C(=O)C2(c3cccc(F)c3)CCOCC2)CCO1 (configuration not stated),Percent Effect,"30.3 µM, […]",18.33%
O=C(NCCCN1CCc2ccccc2C1)c1ccccc1Br,Percent Effect,30 µM,36.73%
Cc1ccccc1C(=O)NCCCN1CCc2ccccc2C1,Percent Effect,30 µM,9.574%
O=C(NCCCN1CCc2ccccc2C1)c1ccccc1Cl,Percent Effect,30 µM,53%
N#Cc1ccc(OCC(O)CN2CCC(Cn3cccn3)CC2)cc1 (configuration not stated),Percent Effect,30 µM,5.34%
O=C(O)C(F)(F)F.O=C(O)[C@]12CCCN(CC3CCOC3)C[C@H]1CN(c1ncccn1)C2 (some centres not stated),Percent Effect,"30.3 µM, […]",22.4%
O=C(O)C(F)(F)F.O=C(O)[C@]12CCCN(C3CCOC3)C[C@H]1CN(c1nncs1)C2 (some centres not stated),Percent Effect,"30.3 µM, […]",23.22%
Cc1cnc(N2C[C@@H]3CN(C4CCOC4)CCC[C@]3(C(=O)O)C2)nc1.O=C(O)C(F)(F)F (some centres not stated),Percent Effect,"30.3 µM, […]",51.36%
CC(C)(C)OC(=O)N1CCCC[C@H]1C(=O)NCc1nccs1,Percent Effect,"30 µM, 30.03 µM",12.63%
CCOC(=O)c1c(NC(=O)CN2CCN(C(C)=O)CC2)sc(C)c1C,Percent Effect,"30.3 µM, […]",29.91%
CCc1c(C)sc(NC(=O)CN2CCOCC2)c1C(=O)OC,Percent Effect,"30.3 µM, […]",-39.48%
CCc1c(C)sc(NC(=O)CN2CCN(CC)CC2)c1C(=O)OC,Percent Effect,"30 µM, 30.03 µM",52.48%
Cc1cc(NC(=O)CN2CCCC2c2c(C)nn(C)c2Cl)on1 (configuration not stated),Percent Effect,30 µM,24.03%
CCc1cc(CN(C)C(=O)c2cc(=O)[nH]c(=O)[nH]2)on1,Percent Effect,"30.3 µM, […]",53.82%
CCc1cc(CN(C)C(=O)c2cnon2)on1,Percent Effect,"30.3 µM, […]",11.76%
CCc1cc(CN(C)C(=O)c2cnn[nH]2)on1,Percent Effect,"30.3 µM, […]",12.71%
